Assay results taken from PubChem BioAssay (NCATS).
Values joined by “and” are separate entries in the source; they are usually repeats but may differ in a detail not shown here. Equal entries are not always repeated. Results filed as inconclusive are left out. Some structures have more than one record in an assay (separate samples or runs), and their calls can disagree. Active and inactive are the calls of the source. Unless noted, the call rests on the fitted dose curve; in most records, active means well fitted curve in the direction sought with a large enough effect; inconclusive means small, poorly fitted or top-dose-only effect, or another doubt; inactive means no such curve, though single readings can be large; an effect the other way counts as inactive or inconclusive.

Columns and labels:
[1] = target: Lysosomal acid glucosylceramidase (Homo sapiens) (UniProt P04062); assay: Glucocerebrosidase-p2 (AID 348; in the data active means potency below about 10 µM; further: potency means the concentration at half of the fitted maximal effect); details: purified GBA, blue fluorogenic substrate, 40 min
Method in brief: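 Compounds titrated from 0.6 nM upwards against 0.2 nM enzyme in pH 5.9 citric acid/KH2PO4, taurocholate, tween-20; blue fluorogenic substrate 80 uM, 40 min room temperature, stopped and read Ex 365/Em 440 for AC50.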

[2] = target: Cytochrome P450 1A2 (Homo sapiens) (UniProt P05177); assay: p450-cyp1a2 (AID 410; calls by dose curve; further: potency means the concentration at half of the fitted maximal effect); details: recombinant CYP1A2, luciferin-ME demethylation, luminescence; series mostly up to 57 µM
Method in brief: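 Inhibition was calculated relative to 57 uM furafylline (full inhibition). The reaction used human CYP1A2 at 20nM with Luciferin-ME at its Km, 100uM, driven by an NADPH-regenerating system for 60 min at room temperature.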

[3] = NFAT Signaling Pathway (AID 444; active means well fitted curve in either direction with a large enough effect, not every such curve was filed as active;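 further: carbachol stimulus at about its EC50 of 1 µM final; on the % scale 0 is the no-effect control and ±100 the full control effect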); details: Jurkat NFAT-bla M1, carbachol, beta-lactamase ratio, 5 h; at 7.69 µM (top of the series) unless noted
Method in brief: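 Jurkat cells with NFAT-driven β-lactamase reporter and co-expressed M1 receptor, stimulated with carbachol (final 1 uM, ~EC50), compound titration, 5 h at 37 °C. CCF4 loaded 1 h at RT; 460/530 nm ratio gave %activity and AC50.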

[4] = Stat Signaling Pathway (AID 446; active means well fitted curve in either direction with a large enough effect, not every such curve was filed as active;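 further: ME-180 cervical cancer cells given 40 pM IL-6 alongside compound; SIE-controlled beta-lactamase reporter measured as 460/530 nm FRET emission ratio; on the % scale 0 is the no-effect control and ±100 the full control effect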); details: ME-180 SIE beta-lactamase reporter, IL-6 stimulated, 5 h; at 7.69 µM (top of the series) unless noted
Method in brief: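 Screening format detects activators and inhibitors alike: ME-180 SIE-bla cells stimulated at 40 pM IL-6 for 5 hrs with compound, then dual-emission beta-lactamase read at 405 nm excitation.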

[5] = target: Glucocorticoid receptor (Homo sapiens) (UniProt P04150); assay: GR-EFC Redistribution (AID 451; calls by dose curve; further: potency means the concentration at half of the fitted maximal effect); details: CHO-K1 GR-EFC translocation, beta-gal luminescence, 2 h
Method in brief: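 CHO-K1 cells expressing nuclear EA and GR-ED fragments of b-gal; compounds titrated up to 46 uM final, 2 h at 37 C. GR nuclear translocation read as complemented b-gal luminescence after 1 h RT detection.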

[6] = target: Mitogen-activated protein kinase 10 (Mus musculus) (UniProt Q61831); assay: JNK3 AlphaScreen Assay (AID 530; active means well fitted curve in either direction with a large enough effect, not every such curve was filed as active;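 further: kinase came from lysate of stimulated human HepG2 cells; signal reports phosphorylation of biotinylated GST-cJun 1-79 at Ser73 with 10 µM ATP; on the % scale 0 is the no-effect control and ±100 the full control effect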); details: JNK3 lysate, c-Jun phosphorylation; series mostly up to 57.1 µM
Method in brief: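 qHTS format: compounds tested as titrations against IL-1beta/TNF-alpha-activated HepG2 lysate JNK3 with biotin-GST-cJun substrate and 10 uM ATP at room temperature. Loss of anti-phospho-cJun AlphaScreen signal indicates inhibition.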

[7] = target: 3',5'-cyclic-AMP phosphodiesterase 4B (Homo sapiens) (UniProt Q07343); assay: qHTS Assay for Inhibitors of PDE-IV (AID 607; active means well fitted activation curve with a large enough effect in the main read-out, with a control signal flat, not every such curve was filed as active; further: % of control where 0% means no effect); details: HEK293 ACTOne CNG channel cells, membrane potential fluorescence; series mostly up to 22.9 µM
Method in brief: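 The readout is membrane depolarisation from a cAMP-sensing CNG channel, detected with a potential dye at ex 535/em 590. Cells were HEK293-derived (endogenous PDE-IV) at 1000 cells/well, titrated up to 22.9 uM final.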

[8] = target: Cytochrome P450 2C9 (Homo sapiens) (UniProt P11712); assay: qHTS Assay for Inhibitors and Substrates of Cytochrome P450 2C9 (AID 883); details: recombinant CYP2C9, luciferin-H luminescence, 60 min; series mostly up to 57.1 µM; further: potency means the concentration at half of the fitted maximal effect; nearly all actives have a fitted effect of over 60% in size
Method in brief: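 10nM CYP2C9 + 100uM Luciferin-H (=KM), 25mM KPO4; cpd 10 min 37C; NADPH regen, 60 min 37C; stop/detect with P450 Glo-Buffer 20 min; luminescence. Norm. to 57uM sulphaphenazole as full inhibition.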

[9] = target: Cytochrome P450 3A4 (Homo sapiens) (UniProt P08684); assay: qHTS Assay for Inhibitors and Substrates of Cytochrome P450 3A4 (AID 884); details: recombinant CYP3A4, Luciferin-PPXE luminescence; series mostly up to 57.1 µM; further: nearly all actives have a fitted effect of over 50% in size; further: potency means the concentration at half of the fitted maximal effect
Method in brief: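 20 nM human CYP3A4 with 25 uM Luciferin-PPXE (at KM) in 200 mM KPO4, preincubated 10 min with compound; NADPH regeneration started a 60 min RT reaction. Luciferin detected by luminescence, normalized to 57 uM ketoconazole as full inhibition.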

[10] = target: Cytochrome P450 3A4 (Homo sapiens) (UniProt P08684); assay: qHTS Assay for Activators of Cytochrome P450 3A4 (AID 885); details: recombinant CYP3A4, Luciferin-PPXE luminescence, 60 min; series mostly up to 57.1 µM; further: nearly all actives have a fitted effect of over 65% in size
Method in brief: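 Steps: enzyme/substrate mix dispensed; compound added, 10 min RT; NADPH regeneration solution added, 60 min RT; luciferin detection buffer stops reaction; 20 min later luminescence measured.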

[11] = target: Cytochrome P450 2D6 (Homo sapiens) (UniProt P10635); assay: qHTS Assay for Inhibitors and Substrates of Cytochrome P450 2D6 (AID 891); details: recombinant CYP2D6, luciferin-ME EGE luminescence; series mostly up to 57.1 µM; further: potency means the concentration at half of the fitted maximal effect; nearly all actives have a fitted effect of over 60% in size
Method in brief: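 Human CYP2D6 (5 nM) with 30 uM Luciferin-ME EGE (at Km) in 100 mM KPO4, compound preincubated 10 min, then NADPH regeneration system for 60 min at room temperature. Luciferin read by luminescence; normalized to 1.43 uM quinidine.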

[12] = target: Cytochrome P450 2C19 (Homo sapiens) (UniProt P33261); assay: qHTS Assay for Inhibitors and Substrates of Cytochrome P450 2C19 (AID 899); details: recombinant CYP2C19, luciferin-H EGE luminescence; series mostly up to 57.1 µM; further: potency means the concentration at half of the fitted maximal effect; nearly all actives have a fitted effect of over 60% in size
Method in brief: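 Luminescent read-out of luciferin formed from Luciferin-H EGE (10uM, equal to KM). Enzyme 5nM in 50mM KPO4; compound added, 10 min at 37C, then NADPH regenerating system for 60 min at 37C. Full inhibition defined by 57uM ketoconazole.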

[13] = qHTS Assay for Lipid Storage Modulators (AID 1519; calls by dose curve); details: Drosophila S3 cells, BODIPY lipid droplet/cell ratio, laser cytometry, cells loaded with oleic acid
Method in brief: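 Cells seeded at 5,000 per well were treated with compounds over a concentration series and loaded with oleic acid (400 uM, as added). Lipid droplet fluorescence (488 nm excitation, 500-530 nm channel) was read by laser-scanning cytometry and normalized to 20 uM Triacsin C.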

[14] = target: Dual specificity protein kinase CLK4 (Homo sapiens) (UniProt Q9HAZ1); assay: qHTS Assay for Inhibitors of CDC-like Kinase 4 (Kinase-Glo Assay) (AID 1770); details: recombinant Clk4, Kinase-Glo ATP depletion luminescence; series mostly up to 66.7 µM; further: potency means the concentration at half of the fitted maximal effect; nearly all actives have a fitted effect of over 65% in size
Method in brief: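 Clk4 25 nM, RS peptide 100 uM, ATP 1 uM, pH 7.5 Tris, 10 mM MgCl2, 2.5 mM DTT; 4.5 h RT; ATP depletion read by Kinase-Glo luminescence.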

[15] = target: Dual specificity protein kinase CLK4 (Homo sapiens) (UniProt Q9HAZ1); assay: qHTS Assay for Inhibitors of CDC-like Kinase 4 (ADP-Glo Assay) (AID 1771); details: recombinant CLK4, ADP-Glo luminescence; series mostly up to 80 µM; further: potency means the concentration at half of the fitted maximal effect; nearly all actives have a fitted effect of over 70% in size
Method in brief: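 Kinase reaction: Clk4 at 25 nM, RS repeat peptide substrate at 100 uM, ATP at 1 uM, 1 hr, room temperature. Product ADP detected as luciferase signal via ADP-Glo.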

[16] = target: Dual specificity protein kinase CLK4 (Homo sapiens) (UniProt Q9HAZ1); assay: qHTS Assay for Inhibitors of CDC-like Kinase 4 (ADP-FP Assay) (AID 1795); details: Transcreener ADP fluorescence polarization; series mostly up to 50 µM; further: potency means the concentration at half of the fitted maximal effect; nearly all actives have a fitted effect of over 60% in size
Method in brief: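 Kinase activity was followed as ADP output, converted from fluorescence polarization with a calibration curve. Reactions ran one hour at low ATP (1 uM) with RS peptide substrate.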

[17] = target: Rap guanine nucleotide exchange factor 3 (Homo sapiens) (UniProt O95398); assay: Confirmatory qHTS for antagonist of cAMP-regulated guanine nucleotide exchange factor 3 (EPAC1) (AID 1645880); details: EPAC1 Rap1B-BODIPY-GDP exchange, fluorescence; series mostly up to 115 µM;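 further: plate controls were DMSO only for no effect and full effect of the ATA control for full effect; nearly all actives have a fitted effect of over 55% in size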
Method in brief: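 Nucleotide exchange uses 100 nM EPAC1, 250 nM RAP1B-BODIPY-GDP and 50 uM GDP, with compounds in a concentration-titration series. After 5 min at room temperature, fluorescence (480 nm ex/540 nm em) is read every 5 min for 30 min. Data are normalized to control ATA and DMSO.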

[18] = target: Rap guanine nucleotide exchange factor 3 (Homo sapiens) (UniProt O95398); assay: Confirmatory qHTS for agonist of cAMP-regulated guanine nucleotide exchange factor 3 (EPAC1) (AID 1645881); details: EPAC1 Rap1B BODIPY-GDP exchange fluorescence; series mostly up to 154 µM;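 further: EPAC1 catalysed release of BODIPY-GDP from Rap1B seen as fluorescence loss; 100% = effect of cAMP agonist control; nearly all actives have a fitted effect of over 75% in size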
[19] = target: Rap guanine nucleotide exchange factor 4 (Homo sapiens) (UniProt Q8WZA2); assay: Confirmatory qHTS for agonist of cAMP-regulated guanine nucleotide exchange factor 4 (EPAC2) (AID 1645884); details: EPAC2 GEF activity, Rap1B-BODIPY-GDP fluorescence; series mostly up to 154 µM;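 further: nucleotide exchange releases bodipy-GDP from Rap1 and this lowers its fluorescence; on the % scale 0 is the no-effect control and ±100 the full control effect; nearly all actives have a fitted effect of over 65% in size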
[20] = target: Rap guanine nucleotide exchange factor 4 (Homo sapiens) (UniProt Q8WZA2); assay: Confirmatory qHTS for antagonist of cAMP-regulated guanine nucleotide exchange factor 4 (EPAC2) (AID 1645885); details: EPAC2 Rap1B-BODIPY-GDP exchange fluorescence, biochemical; series mostly up to 114 µM; further: nearly all actives have a fitted effect of over 25% in size; further: potency means the concentration at half of the fitted maximal effect
[21] = AP1 Signaling Pathway (AID 357; active means well fitted curve in either direction with a large enough effect, not every such curve was filed as active;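 further: ME-180 reporter cells stimulated with EGF at its EC50 level; on the % scale 0 is the no-effect control and ±100 the full control effect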); details: ME-180 AP-1-bla reporter, EGF-induced, beta-lactamase ratio, 5 h; at 7.69 µM (top of the series) unless noted
Method in brief: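 In this screen, ME-180 cells in Opti-MEM with 0.5% dialyzed FBS received EC50 EGF and compound titrations for 5 h. AP-1 reporter beta-lactamase was detected via CCF4 ratio, giving AC50 for positive and negative modulators.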

[22] = target: Glucocorticoid receptor (Homo sapiens) (UniProt P04150); assay: GR-GFP Redistribution (AID 450;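 active means compounds whose dose series gives a full or clear partial fitted curve of increased nuclear translocation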; further: potency means the concentration at half of the fitted maximal effect); details: U2OS GR-GFP nuclear translocation, laser cytometry, 2 h
[23] = qHTS Assay for Identification of Small Molecule Agonists for Hypoxia Response Element Signaling Pathway (AID 914; active means well fitted activation curve with a large enough effect in the signal ratio, with a control signal flat, not every such curve was filed as active; the % refers to the signal ratio; further: potency means the concentration at half of the fitted maximal effect); details: ME-180 (cervical carcinoma) HRE-bla reporter, beta-lactamase ratio, CoCl2, 17 h; activation: stronger effect = higher value
Method in brief: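 In Opti-MEM containing 0.5% dialyzed FBS and 10 mM HEPES, ME-180 HRE-bla cells received a compound titration and EC50 CoCl2. They were incubated 17 hours, then CCF4-loaded 2.5 hours at room temperature before ratio reading.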

[24] = Confirmation and Secondary Assay for Modulators of Hemoglobin Beta Chain Splicing at IVS2 705 locus (AID 930); details: HeLa EGFP-705 splicing reporter, GFP fluorescence, 48 h; series mostly up to 38.3 µM;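 further: HeLa cells stably expressing the EGFP-705 splicing reporter; GFP fluorescence per well restored by corrected splicing of the IVS2-705 intron in EGFP; % of control where 0% means no effect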
Method in brief: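 Per-well GFP, captured at 1 x 8 µm resolution with 488 nm excitation, served as the read-out for HeLa EGFP-705 cells incubated 2 days with test compound versus DMSO.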

[25] = target: Ubiquitin carboxyl-terminal hydrolase 1 (Homo sapiens) (UniProt O94782); assay: Inhibitors of USP1/UAF1: Pilot qHTS (AID 504865); details: purified USP1/UAF1, Ub-rhodamine cleavage fluorescence; series mostly up to 54.9 µM;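 further: rhodamine fluorescence freed from ubiquitin-rhodamine substrate followed over time; top concentration of the series differs between compounds; on the % scale 0 is the no-effect control and ±100 the full control effect; nearly all actives have a fitted effect of over 35% in size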
Method in brief: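 Enzyme-free wells gave the negative control, while test wells held 1nM USP1/UAF1 preincubated with compound for 15 min at room temperature. Ub-Rho at 150nM final started the reaction, and fluorescence at 480/540 nm was recorded kinetically.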

[26] = target: Rap guanine nucleotide exchange factor 3 (Homo sapiens) (UniProt O95398); assay: Counterscreen qHTS for antagonist of cAMP-regulated guanine nucleotide exchange factor 3 (EPAC1) (AID 1645888); details: Rap1B-BODIPY-GDP nucleotide exchange, fluorescence; series mostly up to 154 µM;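 further: fluorescence loss as bound BODIPY-GDP is released from Rap1B; % of control where 0% means no effect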
Method in brief: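 Rap1B–BODIPY-GDP (250 nM) with 50 uM GDP; compounds pin-transferred to 9.74 nM–152 uM final (activator) or from 7.32 nM upwards (inhibitor). Fluorescence Ex/Em 480/540 nm read at 5 and 30 min, then after adding cAMP or buffer, at room temperature.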

[27] = measured here: cell count channel max response
[28] = measured here: lipid channel max response

Chain of Cytochrome P450 3A4 (Homo sapiens) (P08684 whole entry, looked up): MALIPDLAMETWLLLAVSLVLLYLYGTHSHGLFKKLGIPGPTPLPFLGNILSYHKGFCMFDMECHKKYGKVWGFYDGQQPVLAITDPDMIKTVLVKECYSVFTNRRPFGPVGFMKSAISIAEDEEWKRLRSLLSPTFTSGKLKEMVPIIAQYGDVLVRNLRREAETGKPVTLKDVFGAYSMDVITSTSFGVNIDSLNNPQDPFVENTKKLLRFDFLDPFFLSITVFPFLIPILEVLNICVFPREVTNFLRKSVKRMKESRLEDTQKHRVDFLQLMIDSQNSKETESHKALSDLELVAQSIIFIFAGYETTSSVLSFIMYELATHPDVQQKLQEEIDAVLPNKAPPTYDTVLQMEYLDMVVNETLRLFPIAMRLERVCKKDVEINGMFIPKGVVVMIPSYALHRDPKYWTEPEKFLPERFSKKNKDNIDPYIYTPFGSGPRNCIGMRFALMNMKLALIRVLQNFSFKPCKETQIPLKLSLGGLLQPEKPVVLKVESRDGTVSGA
Chain of Rap guanine nucleotide exchange factor 3 (Homo sapiens) (O95398 whole entry, looked up): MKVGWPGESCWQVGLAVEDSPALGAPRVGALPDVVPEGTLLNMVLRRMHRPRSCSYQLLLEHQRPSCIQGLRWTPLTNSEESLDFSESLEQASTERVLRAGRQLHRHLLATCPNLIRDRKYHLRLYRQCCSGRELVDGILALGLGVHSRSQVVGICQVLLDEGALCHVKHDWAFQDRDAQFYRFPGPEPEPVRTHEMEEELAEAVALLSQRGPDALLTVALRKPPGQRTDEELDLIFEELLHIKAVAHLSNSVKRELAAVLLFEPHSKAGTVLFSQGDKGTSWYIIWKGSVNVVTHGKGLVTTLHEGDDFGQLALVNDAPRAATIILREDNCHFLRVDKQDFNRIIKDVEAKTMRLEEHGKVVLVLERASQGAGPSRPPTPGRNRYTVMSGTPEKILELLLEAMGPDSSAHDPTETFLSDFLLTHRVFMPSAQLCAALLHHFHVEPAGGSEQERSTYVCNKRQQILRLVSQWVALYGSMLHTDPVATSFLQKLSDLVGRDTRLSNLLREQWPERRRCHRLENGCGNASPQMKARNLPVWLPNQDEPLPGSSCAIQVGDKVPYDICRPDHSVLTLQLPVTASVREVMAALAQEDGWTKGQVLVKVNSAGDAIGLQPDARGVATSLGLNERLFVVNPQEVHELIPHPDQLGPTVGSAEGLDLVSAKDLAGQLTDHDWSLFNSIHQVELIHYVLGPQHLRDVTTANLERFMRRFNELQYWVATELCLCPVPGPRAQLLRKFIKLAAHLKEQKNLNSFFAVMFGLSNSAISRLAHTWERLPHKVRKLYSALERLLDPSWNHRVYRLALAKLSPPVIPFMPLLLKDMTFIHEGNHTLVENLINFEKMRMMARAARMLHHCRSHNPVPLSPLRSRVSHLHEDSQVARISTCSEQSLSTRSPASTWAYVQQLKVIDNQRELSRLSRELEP
Chain of Dual specificity protein kinase CLK4 (Homo sapiens) (Q9HAZ1 whole entry, looked up): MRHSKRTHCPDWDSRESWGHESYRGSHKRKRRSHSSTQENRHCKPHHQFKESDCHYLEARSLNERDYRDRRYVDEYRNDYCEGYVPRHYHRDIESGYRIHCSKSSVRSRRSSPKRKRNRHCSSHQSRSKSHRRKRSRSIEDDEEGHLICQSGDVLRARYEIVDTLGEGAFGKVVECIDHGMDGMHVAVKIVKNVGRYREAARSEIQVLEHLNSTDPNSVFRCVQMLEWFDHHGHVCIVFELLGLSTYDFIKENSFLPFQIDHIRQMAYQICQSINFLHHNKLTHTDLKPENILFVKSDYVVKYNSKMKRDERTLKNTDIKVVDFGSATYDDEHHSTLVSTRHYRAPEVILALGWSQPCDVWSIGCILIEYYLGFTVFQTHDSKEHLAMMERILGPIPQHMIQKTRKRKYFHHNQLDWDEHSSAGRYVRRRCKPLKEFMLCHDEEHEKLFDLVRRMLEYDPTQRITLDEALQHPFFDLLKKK
Chain of Rap guanine nucleotide exchange factor 4 (Homo sapiens) (Q8WZA2 whole entry, looked up): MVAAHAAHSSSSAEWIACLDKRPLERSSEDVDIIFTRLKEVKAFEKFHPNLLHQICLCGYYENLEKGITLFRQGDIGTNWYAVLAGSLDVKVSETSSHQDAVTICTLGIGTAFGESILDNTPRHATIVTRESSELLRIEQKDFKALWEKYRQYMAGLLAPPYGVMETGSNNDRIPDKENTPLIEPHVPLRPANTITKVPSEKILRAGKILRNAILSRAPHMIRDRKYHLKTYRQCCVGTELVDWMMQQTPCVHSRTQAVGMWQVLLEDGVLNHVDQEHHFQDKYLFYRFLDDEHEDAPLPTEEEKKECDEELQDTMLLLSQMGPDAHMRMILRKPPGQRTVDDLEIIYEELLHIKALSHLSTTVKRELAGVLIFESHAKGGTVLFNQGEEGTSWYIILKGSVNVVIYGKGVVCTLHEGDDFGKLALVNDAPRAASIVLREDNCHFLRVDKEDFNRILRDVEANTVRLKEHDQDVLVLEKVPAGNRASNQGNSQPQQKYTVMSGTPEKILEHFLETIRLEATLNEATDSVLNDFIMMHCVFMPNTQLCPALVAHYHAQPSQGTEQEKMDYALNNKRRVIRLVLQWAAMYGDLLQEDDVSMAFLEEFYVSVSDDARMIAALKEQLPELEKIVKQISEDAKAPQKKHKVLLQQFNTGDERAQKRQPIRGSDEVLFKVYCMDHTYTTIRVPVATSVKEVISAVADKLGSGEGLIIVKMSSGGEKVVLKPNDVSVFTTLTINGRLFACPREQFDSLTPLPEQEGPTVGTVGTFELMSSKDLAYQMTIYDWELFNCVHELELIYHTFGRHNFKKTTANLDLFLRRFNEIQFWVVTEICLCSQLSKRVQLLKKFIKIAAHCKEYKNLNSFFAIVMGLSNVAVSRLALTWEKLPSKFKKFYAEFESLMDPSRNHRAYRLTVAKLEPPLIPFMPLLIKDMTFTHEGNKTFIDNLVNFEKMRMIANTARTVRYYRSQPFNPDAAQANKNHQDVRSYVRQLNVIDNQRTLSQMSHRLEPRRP
Chain of Glucocorticoid receptor (Homo sapiens) (P04150 whole entry, looked up, the tested form may be a part): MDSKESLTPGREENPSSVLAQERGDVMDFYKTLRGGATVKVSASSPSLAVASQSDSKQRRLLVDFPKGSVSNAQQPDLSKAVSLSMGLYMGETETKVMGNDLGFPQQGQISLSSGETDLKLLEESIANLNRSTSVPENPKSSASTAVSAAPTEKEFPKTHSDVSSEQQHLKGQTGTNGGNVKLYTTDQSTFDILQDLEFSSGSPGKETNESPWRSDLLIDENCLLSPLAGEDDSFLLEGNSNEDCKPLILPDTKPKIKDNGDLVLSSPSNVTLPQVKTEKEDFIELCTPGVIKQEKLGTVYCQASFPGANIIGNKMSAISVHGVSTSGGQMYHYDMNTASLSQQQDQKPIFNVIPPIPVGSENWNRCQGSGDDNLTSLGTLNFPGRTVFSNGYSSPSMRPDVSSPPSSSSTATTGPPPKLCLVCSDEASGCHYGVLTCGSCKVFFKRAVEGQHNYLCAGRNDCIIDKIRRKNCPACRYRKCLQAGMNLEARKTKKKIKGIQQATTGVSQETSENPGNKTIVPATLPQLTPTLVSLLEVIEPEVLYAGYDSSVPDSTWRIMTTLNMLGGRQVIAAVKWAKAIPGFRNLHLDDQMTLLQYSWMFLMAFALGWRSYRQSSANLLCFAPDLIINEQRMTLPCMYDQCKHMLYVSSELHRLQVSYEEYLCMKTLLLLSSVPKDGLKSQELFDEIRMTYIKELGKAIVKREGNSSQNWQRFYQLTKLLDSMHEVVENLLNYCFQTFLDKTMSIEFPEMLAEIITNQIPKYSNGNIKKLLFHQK
Chain of Cytochrome P450 2D6 (Homo sapiens) (P10635 whole entry, looked up): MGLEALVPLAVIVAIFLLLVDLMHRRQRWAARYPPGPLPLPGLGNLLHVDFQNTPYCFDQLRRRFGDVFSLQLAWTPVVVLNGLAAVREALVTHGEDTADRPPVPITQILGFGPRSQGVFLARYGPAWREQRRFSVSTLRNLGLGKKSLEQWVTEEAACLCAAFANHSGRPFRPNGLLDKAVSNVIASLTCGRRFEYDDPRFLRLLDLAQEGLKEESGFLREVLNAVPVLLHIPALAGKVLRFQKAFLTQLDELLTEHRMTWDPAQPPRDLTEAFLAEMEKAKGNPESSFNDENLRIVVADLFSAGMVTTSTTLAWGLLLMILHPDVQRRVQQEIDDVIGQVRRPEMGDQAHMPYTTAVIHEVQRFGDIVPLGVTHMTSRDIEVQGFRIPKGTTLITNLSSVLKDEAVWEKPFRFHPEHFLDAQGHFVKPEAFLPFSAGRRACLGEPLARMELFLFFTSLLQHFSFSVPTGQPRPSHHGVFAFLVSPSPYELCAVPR
Chain of 3',5'-cyclic-AMP phosphodiesterase 4B (Homo sapiens) (Q07343 whole entry, looked up): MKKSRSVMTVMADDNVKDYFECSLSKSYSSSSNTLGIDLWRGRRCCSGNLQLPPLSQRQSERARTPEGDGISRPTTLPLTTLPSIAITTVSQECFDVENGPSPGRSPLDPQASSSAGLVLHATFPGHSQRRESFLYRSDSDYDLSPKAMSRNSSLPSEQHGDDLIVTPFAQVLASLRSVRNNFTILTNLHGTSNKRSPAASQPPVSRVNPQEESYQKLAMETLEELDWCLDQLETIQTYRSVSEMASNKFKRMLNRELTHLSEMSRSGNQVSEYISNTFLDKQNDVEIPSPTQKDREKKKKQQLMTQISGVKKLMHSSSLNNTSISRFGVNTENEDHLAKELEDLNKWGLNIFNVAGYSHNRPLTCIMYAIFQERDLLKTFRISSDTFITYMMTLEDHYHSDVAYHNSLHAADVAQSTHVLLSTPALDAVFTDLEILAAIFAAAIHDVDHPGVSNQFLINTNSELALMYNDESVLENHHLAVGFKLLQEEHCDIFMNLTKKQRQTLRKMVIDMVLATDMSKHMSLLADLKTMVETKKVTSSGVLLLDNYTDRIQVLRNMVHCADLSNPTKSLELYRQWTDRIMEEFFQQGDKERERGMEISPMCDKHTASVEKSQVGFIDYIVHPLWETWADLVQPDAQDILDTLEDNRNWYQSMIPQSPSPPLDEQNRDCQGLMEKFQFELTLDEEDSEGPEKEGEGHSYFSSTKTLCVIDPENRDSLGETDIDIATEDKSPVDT

COc1ccc2[nH]cc(CCNc3ncnc4ccc(-c5ccc6c(c5)OCO6)cc34)c2c1
-4.39%: max response [13, 27]
inactive: Potency [1] > 11.4 µM | activity change, negative = inhibition [3] -23.8% | activity, negative = inhibition [4] -24.8% | Potency [5] > 46 µM | Potency [6] | Potency [7] | Potency [10] | activity change, negative = inhibition ([13]; at 57.5 µM (top of the series)) 2.76% | Potency [17] | Potency [18] | Potency [19] | Potency [20]
active: Potency [2] 0.631 µM | Potency [8] 0.126 µM | Potency [9] 2 µM | Potency [11] 2.51 µM | Potency [12] 1.58 µM | Potency [14] 0.316 µM | Potency [15] 0.282 µM | Potency [16] 0.0708 µM
-5.39%: max response [13, 28]

O=c1ccc2cc(O)c(O)cc2o1
inactive: activity change, negative = inhibition [21] 12.2% [at 17.2 µM] | activity change, negative = inhibition [3] 28.9% [at 17.2 µM] | Potency [22] > 20.6 µM | Potency [5] > 20.6 µM | Potency [6] | Potency [7] | Potency [9] | Potency [10] | outcome [24] | activity change, negative = inhibition ([13]; at 25.7 µM (top of the series)) -3.37% | activity change, negative = inhibition ([13]; at 57.5 µM (top of the series)) -7.91% | Potency [25]
-18.9% and -8.28%: max response [13, 28]
-16.4% and -4.98%: max response [13, 27]
active: Potency [23] 10 µM

CC(=O)NC(C(=O)O)C(C)(C)SN=O (stereo not drawn)
6.33%: max response [13, 27]
inactive: activity change, negative = inhibition ([13]; at 57.5 µM (top of the series)) 0.182%
9%: max response [13, 28]

CN(Cc1ccco1)c1ncnc2ccc(-c3ccc4c(c3)OCO4)cc12
inactive: Potency [1] > 11.4 µM | activity, negative = inhibition [4] -7.17% | Potency [22] > 46 µM | Potency [5] > 46 µM | Potency [6] | Potency [10] | outcome [24] | activity change, negative = inhibition ([13]; at 57.5 µM (top of the series)) 2.26% | Potency [17] | Potency [18] | Potency [19] | outcome [26]
active: Potency [2] 0.501 µM | Potency [11] 1.58 µM | Potency [12] 0.631 µM
13.9 µM (active) and inactive: Potency [20]
-9.61%: max response [13, 27]
-5.56%: max response [13, 28]
